Whole data set: some 81,000 sequences, median “one-hybrid fitness for binding NBS DNA” near -0.1, cut for the highest 2% near 0.36. The entries come from a sample that favours the highest values as a whole.
B1: Caulobacter ParB omega fusion; a variant is named by its letters at X, in order, B8GW30 (parent)
chain: MESVVVGEPGMSEGRRGLGRGLSALLGEVDAAPAQAPGEQLGGSREAPIEILQRNPDQPRRTFREEDLEDLSNSIREKGVLQPILVRPSPDTAGEYQIVAGERAWRAAQRAGLKTVPIMVRELDDLAVLEIGIIENVQRADLNVLEEALSYKVLMEKFERTQENIAQTIGKSXSHVANXMRLLXLPDEVQSYLVSGELTAXHARAIAAAADPVALAKQIIEGGLSVRETEALARKAPNLSAGKSKGGRPPRVKDTDTQALESDLSSVLGLDVSIDHRGSTGTLTITYATLEQLDDLCNRLTRGI

Variants of: B1
Test: one-hybrid fitness for binding NBS DNA (the Noc-binding site; scaled: cognate 1, non-cognate 0); higher = stronger binding
Details: with NBS DNA site
Outline: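 In E. coli USO, a HIS3 reporter with its site placed 19 bp from the promoter was used to select Caulobacter ParB variants randomised at four specificity codons. Growth lasted 48 hours at 37°C on histidine-free M9 containing 0.1 mM IPTG and 5 mM 3-AT. Fitness was taken as the log change in variant-to-wild-type read ratio from Illumina sequencing of pre- and post-selection plasmids, rescaled between the non-cognate and cognate sites.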

one-hybrid fitness for binding NBS DNA, 0.416:
DCRR
KQRR
RAQS

one-hybrid fitness for binding NBS DNA, 0.379:
QHVR

one-hybrid fitness for binding NBS DNA, 0.455:
RHQS

one-hybrid fitness for binding NBS DNA, 0.367:
KHRR

one-hybrid fitness for binding NBS DNA, 0.523:
RCGR

one-hybrid fitness for binding NBS DNA, 0.296:
RRCG

one-hybrid fitness for binding NBS DNA, 0.402:
RMKH

one-hybrid fitness for binding NBS DNA, ≤ 0.2:
QHVP
DHKR
LTLF
YIRF
KAST
GTAV
DSRR
KTDR
KKYR
KMYR
DPRR
KTYR
KKDR
KMDR
QEHI
GLEC
KISR
NLTF
IPIE
AYRA
LADD
DHMR
RSEM
KIPV
AVRD
ISPK
CECG
HLGA
KPRR
KHQR
KQYR
KHYR
NQRR
PLRA
YGEG
NPWT
YGMG
ETAK
RFQF
NMWY
NYHG
ANWC
AQQE
RMKD
RMKN
RMKP
RPKH
CHSP
DPDC
RVHP
RVHN
RVHM
RVHY
RVHH
RVHD
GNNW
HSLW
SLMG
ACAR
KRNK
SCKG
SRHE
IGMS
LVKR
RVQD
RVQP
RVPT
QQQI
DRRL
MTMS
RRCP
RRCD
SSEH
RSQN
RTQD
RSQD
RTQH
RKQD
RHQH
RHQN
RKQN
YQLE
WLLP
PIRG
RLRW
TAYQ
ARIK
ACVN
VRHN
IRAF
KMGK
VQSE
DNKI
DLTY
WNVE
RAQN
RMQH
RMQN
RPQS
RAQD
RDQS
RLQP
RLQH
PCVC
NLCG
TPCN
RCCC
VASN
HSTM
SDNA
FLCR
WDPR
GLGG
RSGP
RPGR
RSGH

one-hybrid fitness for binding NBS DNA, 0.459:
RTQS
RSGR

one-hybrid fitness for binding NBS DNA, 0.202:
NHKR

one-hybrid fitness for binding NBS DNA, 0.383:
RVAT

one-hybrid fitness for binding NBS DNA, 0.47:
KKRR

one-hybrid fitness for binding NBS DNA, 0.382:
RRCH
RLQS

one-hybrid fitness for binding NBS DNA, 0.46:
KCRR

one-hybrid fitness for binding NBS DNA, 0.461:
RVHS

one-hybrid fitness for binding NBS DNA, 0.433:
RSQS

one-hybrid fitness for binding NBS DNA, 0.409:
RMQS

one-hybrid fitness for binding NBS DNA, 0.438:
RVQT

one-hybrid fitness for binding NBS DNA, 0.541:
KTRR

one-hybrid fitness for binding NBS DNA, 0.357:
RSKH
RVYT

one-hybrid fitness for binding NBS DNA, 0.543:
RKQS

one-hybrid fitness for binding NBS DNA, 0.487:
RVHT

one-hybrid fitness for binding NBS DNA, 0.631:
RVRT

one-hybrid fitness for binding NBS DNA, 0.474:
RCQS

one-hybrid fitness for binding NBS DNA, 0.358:
RVAS

one-hybrid fitness for binding NBS DNA, 0.484:
RVHR

one-hybrid fitness for binding NBS DNA, 0.248:
RRCN

one-hybrid fitness for binding NBS DNA, 0.271:
RVFT

one-hybrid fitness for binding NBS DNA, 0.598:
RMKS

one-hybrid fitness for binding NBS DNA, 0.398:
KMRR

one-hybrid fitness for binding NBS DNA, 0.642:
RRCS

one-hybrid fitness for binding NBS DNA, 0.343:
KSRR

one-hybrid fitness for binding NBS DNA, 0.403:
RCKH

one-hybrid fitness for binding NBS DNA, 1.03:
QHKR

one-hybrid fitness for binding NBS DNA, 0.29:
RMVS

one-hybrid fitness for binding NBS DNA, 0.23:
RFGR
